# Source: PubChem (National Center for Advancing Translational Sciences (NCATS))
# DT40 TDP1 no CPT = qHTS for Inhibitors of human tyrosyl-DNA phosphodiesterase 1 (TDP1): qHTS in cells in absence of CPT; DT40 Tdp1-/- hTDP1 cells, no CPT, ATP luminescence, 48 h; Potency, µM (series often up to 46.2 µM), without a hit: at the top dose activity change, negative = growth inhibition, most hits filed as inhibitors; actives 15% (n = 420,000); AID 686978, 2013; also: potency is read from the fitted curve at half-maximal effect; % is scaled to controls: 0 for no effect and ±100 for the full control effect; nearly all actives have a fitted effect of over 55% in size
#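 Readout: luminescence from CellTiter-Glo after 30 min in the dark at RT. Cells: DT40 Tdp1-/- with stable hTDP1, 400/well. Exposure: compounds alone, ≥48 hr, 37 °C.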
# HepG2 viability = counter-screen for TGF-b inhibitors: cytotoxicity in HepG2 cells | HepG2 CAGA-GFP viability, ATP luminescence, 18 h | Potency, µM (highest dose often 46.1 µM), for inactives: at the highest dose activity change, negative = cytotoxicity, hits mostly cytotoxic | actives 0.76% (n = 410,000) | AID 588856; also: potency is read from the fitted curve at half-maximal effect
#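 CellTiter-Glo luminescence gave cytotoxicity after 18 hours at 37 degrees C. The cells were HepG2 CAGA-GFP in 1% FBS DMEM, stimulated with 500 pg/mL TGF-beta after compound addition. %Activity was normalised to no-cell wells (complete cell-killing) and DMSO (no toxicity), and curves were fitted and classified.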
# TDP1 block = TDP1 (human) enzyme inhibition | Q9NUW8 | recombinant TDP1, AlphaScreen DNA substrate cleavage | actives 0.28% (n = 350,000) | Potency, µM (highest dose often 130 µM), inactives show at the highest dose activity change, negative = inhibition, actives largely listed as inhibitors; also: potency is read from the fitted curve at half-maximal effect; % is scaled to controls: 0 for no effect and ±100 for the full control effect; nearly all actives have a fitted effect of over 40% in size
# Target sequence (Q9NUW8 whole entry, looked up): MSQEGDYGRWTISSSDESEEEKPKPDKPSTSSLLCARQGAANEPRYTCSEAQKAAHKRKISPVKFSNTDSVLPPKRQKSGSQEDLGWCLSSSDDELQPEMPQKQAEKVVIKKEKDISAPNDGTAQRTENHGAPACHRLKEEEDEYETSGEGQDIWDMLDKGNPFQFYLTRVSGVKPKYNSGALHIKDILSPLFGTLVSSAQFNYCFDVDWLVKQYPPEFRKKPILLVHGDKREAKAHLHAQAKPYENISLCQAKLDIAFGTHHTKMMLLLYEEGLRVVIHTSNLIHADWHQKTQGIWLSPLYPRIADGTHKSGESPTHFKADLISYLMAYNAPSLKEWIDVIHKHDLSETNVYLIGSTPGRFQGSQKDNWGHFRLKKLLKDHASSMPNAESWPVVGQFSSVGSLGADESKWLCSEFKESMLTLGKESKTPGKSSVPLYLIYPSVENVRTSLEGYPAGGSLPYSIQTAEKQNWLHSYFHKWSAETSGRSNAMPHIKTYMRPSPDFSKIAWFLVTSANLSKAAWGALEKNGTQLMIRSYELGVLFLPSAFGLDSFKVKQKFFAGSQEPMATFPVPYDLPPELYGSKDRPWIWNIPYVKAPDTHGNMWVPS
#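 Compounds were preincubated with Tdp1 (1 nM final) for 15 min at room temperature before substrate (15 nM final) started a 5 min reaction; beads (10 ug/ml final) were then added for 10 min before AlphaScreen detection.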
# DT40 TDP1 CPT = DT40-hTDP1 cell growth loss with CPT. chicken DT40 Tdp1-/-;hTDP1 cells + 20 nM CPT, ATP luminescence, 48 h. Potency, µM (series often up to 46.2 µM), for the others: top-dose activity change, negative = growth inhibition, hits mostly inhibitors. actives 12% (n = 420,000). AID 686979; also: potency is read from the fitted curve at half-maximal effect; % is scaled to controls: 0 for no effect and ±100 for the full control effect; nearly all actives have a fitted effect of over 55% in size
#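 Chicken DT40 Tdp1-/- cells stably complemented with human TDP1 were seeded at 400 cells/well in medium containing 20 nM camptothecin, exposed to pin-transferred compounds, and grown at 37 °C for at least 48 hr. Viability was read as ATP luminescence.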
# TGFb SMAD3 inh = inhibitors of TGF-b signaling; Potency, µM (titrated, usually from 46.1 µM), for inactives: at the top dose activity, negative = inhibition, most hits filed as inhibitors; HepG2 CAGA-GFP TGF-b/SMAD3 reporter, GFP fluorescence, 18 h; TGF-beta stimulated, 500 pg/mL final; actives 1.2% (n = 410,000); AID 588855; also: potency is read from the fitted curve at half-maximal effect; % is scaled to controls: 0 for no effect and ±100 for the full control effect; nearly all actives have a fitted effect of over 65% in size
#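 Using HEPG2 CAGA-GFP reporter cells at 1000 cells/well, we pinned test compounds, stimulated with recombinant TGF-beta (500 pg/mL final) and measured total well GFP after 18 h.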
# IL1B secr inh = blocks inflammasome-driven IL-1 beta release. THP-1 LPS/ATP IL-1B secretion, AlphaLISA, 16 h; stronger effect = lower value. activity change, % at 57.5 µM. actives 4.7% (n = 360,000). AID 743279; in the data active = activity change below about -50%; inconclusive = mostly about -30% to -49%; also: % is scaled to controls: 0 for no effect and ±100 for the full control effect
#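 THP-1 cells pretreated 1 hr with compounds (up to 57.5 uM final), then stimulated with LPS (250 ng/mL final) plus ATP (1.25 mM final); secreted IL-1B measured by AlphaLISA after 16 hr, decreased signal indicating inhibition.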
# Numbers without * were called inactive; ? = inconclusive; . = no result given; [ ] = dose if it differs, or a comment. An excerpt weighted towards active compounds, which were near 18% of everything screened. Unless noted, calls follow the shape of the dose curve; as a rule, active = well fitted curve in the direction sought with a large enough effect; inconclusive = small, poorly fitted or top-dose-only effect, or another doubt; inactive = no such curve, though single readings can be large; an effect the other way counts as inactive or inconclusive.
SMILES,DT40 TDP1 no CPT,HepG2 viability,TDP1 block,DT40 TDP1 CPT,TGFb SMAD3 inh,IL1B secr inh
N=C1C(c2nc3ccccc3s2)=C(O)CN1C1CCCCC1,-13.6%,15.2%,-7.2%,6.6%,34.1%,-20.2
CCCCCCCCNc1nc(Cl)nc(NCCN2CCOCC2)n1,-9.1%,-15.6%,8.4%,-11.1%,1.4%,-4.4
C=CCn1c(SCC(=O)Nc2c(C)n(C)n(-c3ccccc3)c2=O)nc2scc(-c3ccccc3)c2c1=O,?,-16.7%,7.9%,?,-11.8%,-15.6
O=C(/C=C/Sc1ccc(C(F)(F)F)cn1)c1ccccc1,2.31µM*,-24.2%,-2.6%,2.91µM*,?,?
Cc1cccc(CSC2=CS(=O)(=O)c3ccccc3N2)c1,23.1µM*,-0.7%,7.5%,?,-9.7%,-5.4
COc1cccc(-n2nnc(S(=O)(=O)c3ccc(C)cc3)c2N)c1,23.1µM*,-39.1%,2.3%,?,-22.7%,0.0
COc1ccccc1N1CCN(CC(O)COc2ccc3c(c2)CCC3)CC1 (stereo not drawn),?,-25.5%,3.8%,16.4µM*,1.2%,-64.2*
N#Cc1ccccc1NC(=O)CSc1nnc(N)s1,-13.2%,-4.6%,-4.8%[12.3 µM],0.6%,-16.5%,.
COc1ccc(C(=O)Oc2c(Sc3ccccc3)c(C)nn2-c2ccccc2)c(OC)c1,?,-99.5%,8.8%,18.4µM*,?,.
O=C1C2C3C=CC(C3=C(c3ccccc3)c3ccccc3)C2C(=O)N1CCO (stereo not drawn),?,-12.5%,7.1%,-28.1%,0.0%,-12.6
COC(=O)c1cc(C(=O)N2CCN(c3ncccn3)CC2)cc([N+](=O)[O-])c1,-7.2%,-4.1%,-4.2%,-19.1%,8.7%,6.0
Cc1ccc(N=Nc2c(N)nn(-c3ccccc3)c2N)cc1,4.61µM*,13.5%,10.3%,3.66µM*,-20.0%,0.0
ClCCn1cnc2c(SCc3ccccc3Cl)ncnc21,0.82µM*,-20.8%,.,?,-3.3%,-66.8*
CCc1nn(CC(=O)NCc2ccccc2Cl)c(=O)c2cc3ccccc3n12,?,-16.0%,2.0%,?,?,.
O=C(NCCNC[C@@H](O)COc1ccc(O)cc1)N1CCOCC1,-6.1%,.,2.4%,-1.0%,.,.
CS(=O)(=O)N1CCN(c2ccccc2NC(=O)c2ccc([N+](=O)[O-])o2)CC1,8.2µM*,-26.3%,2.5%,3.66µM*,?,?
CCOC(=O)/C(=C\c1ccccc1)NC(=O)c1ccccc1,-9.9%,107.0%,6.0%,10.1%,12.6%,-10.2
CCCC(=O)N1CCCC(c2cc(C(=O)Nc3ccccc3)no2)C1 (stereo not drawn),?,10µM*,.,?,1.4%,-4.0
CCN1CCN(c2nc(NCCO)c3ccccc3n2)CC1,1.1%,5.8%,4.2%,2.6%,13.2%,21.9
CCCN(CCC)S(=O)(=O)c1ccc(C(=O)Nc2nnc(-c3cc(OC)cc(OC)c3)o2)cc1,4.61µM*,-30.3%,6.6%,5.8µM*,-3.5%,4.1
CCC1=C(c2ccc(C)cc2)S(=O)(=O)N=C1N1CCC(C(=O)NCc2ccc(N(C)C)cc2)CC1,23.1µM*,-12.2%,9.7%,18.4µM*,?,.
CN(C(=O)CSc1nnc(-c2ccc(F)cc2)n1C)C1CCS(=O)(=O)C1 (stereo not drawn),15.6%,-1.5%,-0.1%,9.9%,23.2%,-14.9
C#CCN(C[C@H]1[C@H](OC(=O)NCc2ccccc2F)[C@H](OC(=O)NCc2ccccc2F)C[C@@H](C(=O)OC)[C@H]1C(=O)OC)S(=O)(=O)c1ccc(C)cc1,6.51µM*,-1.8%,.,4.61µM*,1.5%,-17.6
CCN(C(=O)c1c(C)cc(=O)oc1C)c1ccc2c(c1)OCO2,-15.9%,-9.2%,-1.0%,-5.5%,0.0%,9.9
Cc1nonc1-c1csc(N)n1,-28.8%,-12.6%,-1.2%,3.9%,-6.4%,8.6
SMILES,DT40 TDP1 no CPT,HepG2 viability,TDP1 block,DT40 TDP1 CPT,TGFb SMAD3 inh,IL1B secr inh
O=C(c1ccc2c(c1)N(Cc1ccc(F)cc1)C(=O)c1ccccc1S2(=O)=O)N1CCC(Cc2ccccc2)CC1,5.17µM*,2.0%,9.2%,5.8µM*,-14.3%,.
CN(O)/C=c1/ccc2c(n1)C(=O)C=CC=2,4.61µM*,-11.3%,19.2%[56.1 µM],4.61µM*,?,70.5
CC(=O)Nc1ccc(Nc2nc3ccccc3nc2NS(=O)(=O)c2ccc(Cl)c([N+](=O)[O-])c2)cc1,5.8µM*,-10.4%,.,7.31µM*,?,-107.5*
COc1ccc(-c2nc3c(C#N)c[nH]n3c2NC2CCCCC2)c(OC)c1,?,-36.9%,5.7%,?,-10.4%,.
O=C(NCc1nc(-c2ccccc2)no1)c1ccc2c(c1)OCO2,-17.6%,-25.5%,4.7%,-15.1%,-11.0%,0.0
Nc1nonc1-c1nc2ccccc2n1CC(=O)Nc1cccc(Cl)c1Cl,5.8µM*,3.7%,-3.1%[12.3 µM],5.17µM*,18.6%,.
Cc1nc(CCN2C(=O)c3ccccc3C2=O)n[nH]1,23.1µM*,-28.5%,2.0%,?,7.4%,-3.9
CC(=O)Nc1ccc(-c2cc(N)n(-c3ccccc3)n2)cc1,-23.2%,-5.0%,1.2%,-20.1%,-1.4%,-4.6
